# Key:
# Type in all cases: functional
# [1] = target: Solute carrier family 2, facilitated glucose transporter member 1 (Homo sapiens) (UniProt P11166); test: ST_JUDE_LEISH: Cytotoxicity at 2uM final concentration against transgenic Leishmania Mexicana promastigotes LmGLUT1 that are glucose transport deficient and complemented with the human glucose transporter GLUT1. Activity is measured by DNA content using SYBR green in vitro
# [2] = target: Hexose transporter 1 (Plasmodium falciparum) (UniProt O97467); test: ST_JUDE_LEISH: Cytotoxicity at 2uM final concentration against transgenic Leishmania Mexicana promastigotes LmPfHT that are glucose transport deficient and complemented with the Plasmodium falciparum hexose transporter. Activity is measured by DNA content using SYBR green in vitro
# [3] = target: Glucose transporter (Leishmania mexicana) (UniProt O61059); test: ST_JUDE_LEISH: Cytotoxicity at 2uM final concentration against transgenic Leishmania Mexicana promastigotes LmGT2 that are glucose transport deficient and complemented with the L. Mexicana glucose transporter 2. Activity is measured by DNA content using SYBR green in vitro
# Sequence of Solute carrier family 2, facilitated glucose transporter member 1 (Homo sapiens) (P11166 whole entry): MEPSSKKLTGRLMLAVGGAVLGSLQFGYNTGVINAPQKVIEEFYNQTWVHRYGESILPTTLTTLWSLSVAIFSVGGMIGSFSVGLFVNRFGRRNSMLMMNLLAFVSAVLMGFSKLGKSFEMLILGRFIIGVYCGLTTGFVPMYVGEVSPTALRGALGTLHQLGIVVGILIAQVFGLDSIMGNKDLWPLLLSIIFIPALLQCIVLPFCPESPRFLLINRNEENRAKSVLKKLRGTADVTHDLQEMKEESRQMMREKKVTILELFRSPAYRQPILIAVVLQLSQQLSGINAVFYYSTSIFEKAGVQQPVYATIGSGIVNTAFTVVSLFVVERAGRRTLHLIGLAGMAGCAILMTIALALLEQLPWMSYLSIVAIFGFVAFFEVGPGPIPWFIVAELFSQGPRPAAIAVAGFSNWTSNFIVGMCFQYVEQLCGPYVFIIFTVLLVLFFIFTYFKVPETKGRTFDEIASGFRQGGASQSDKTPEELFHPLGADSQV
SMILES,inhibition [1],inhibition [2],inhibition [3]
Cc1cc(NCCC(=O)NCCOc2ccccc2)nc(NCCOc2ccccc2)n1,3.09%,-0.07%,0.08%
O=C([C@H]1CCCCN1c1ccc([N+](=O)[O-])c2ccccc12)N1CCN(c2ncccn2)CC1,2.02%,3.05%,2.64%
O=S(=O)(NC1=NCCC1)c1cccc(Nc2nc(C(F)(F)F)nc3ccccc23)c1,-1.06%,-1.27%,-3.08%
Cc1cccc2nc(-c3ccc(-c4cccc(CN5CCN(c6ccncc6)CC5)c4)cc3)[nH]c12,25.2%,25.8%,8.81%
CCOC(=O)c1nc(-c2cc(Cl)nc(Cl)c2)[nH]c1NC(=S)NCc1ccc(NS(C)(=O)=O)cc1,-2.02%,-1.98%,-1.67%
CCCCNc1cc(C)nc(NCc2ccccc2)n1,22.1%,16.4%,5.11%
COc1cc2nc(N3CCC(CNC(=O)c4ccc(OC(F)(F)F)cc4)CC3)nc(N)c2cc1OC,-0.03%,0.04%,0.16%
CCN1CCN(Cc2c(O)ccc3c(=O)c(Oc4cc(C)cc(C)c4)c(C(F)(F)F)oc23)CC1,75.7%,73.3%,54.5%
CN(C)c1cccc(-c2cnc3ccc(NCc4cccc(Cl)c4)nn23)c1,1.27%,2.01%,1.77%
O=C(N[C@@H](Cc1ccccc1)C(=O)NC1CCCCC1)c1ccc(O)c(-c2cccc(C(F)(F)F)c2)c1,3.98%,5.95%,5.39%
O=C(NCCN1CCOCC1)c1csc(C2CCCN(C(=O)c3ccc(O)c(-c4cc(Cl)cc(Cl)c4)c3)C2)n1 (stereo unspecified),8.92%,1.79%,1.85%
COc1ccc(NC(=O)[C@H](CC(C)C)Nc2cc(C)nc(Nc3ccccc3)n2)cc1,19.2%,15.8%,14.9%

# — ChEMBL document CHEMBL3433997, “St. Jude Leishmania screening dataset” (2016)
